Sm TGR inh – qHTS Assay for the Inhibitors of Schistosoma Mansoni Peroxiredoxins; purified TGR, DTNB reduction, TNB absorbance 405 nm; Schistosoma mansoni thioredoxin glutathione reductase (TGR), Q962Y6; Potency, µM (series often up to 114 µM), actives largely listed as inhibitors; 3% of 360,000 active; further: nearly all actives have a fitted effect of over 60% in size
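TGR 20 nM + NADPH 100 uM (dispensed conc.), cpd preinc 15 min RT; start with NADPH (500 uM addition) then DTNB (15 mM addition). Kinetic TNB absorbance, 405 nm filter. Four-parameter Hill fit across titration.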
Pf growth 96h – Primary qHTS for delayed death inhibitors of the malarial parasite plastid, 96 hour incubation | P. falciparum luciferase reporter growth, 96 h | Potency, µM (top dose mostly 28.7 µM), actives largely listed as inhibitors | 6.9% of 320,000 active | AID 504834, 2011
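Parasite growth measured via integrated firefly luciferase reporter in P. falciparum. Infected erythrocytes at 2% hematocrit, 0.05% parasitemia final were treated 96 hours at 37 C under 5% CO2, and luminescence was read.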
HCMV inh – qHTS Assay for inhibitors of the human cytomegalovirus (HCMV) | HFF cells, HCMV-luciferase reporter, 72 h; active compounds read low | activity change, negative = inhibition, % at 57.5 µM | 4.5% of 410,000 active | AID 1259415, 2018; in the data active means activity change below about -60%; inconclusive means no clear call, values can overlap the other calls; inactive means above about -39%
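Luciferase read-out from HCMV-luciferase-infected HFFs (MOI 1 PFU/cell) 72 h post infection at 37C; compounds added after 16 h cell attachment; activity normalized between buffer-only basal and Salinomycin (10uM) inhibitor controls.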
Pf growth 48h – Primary qHTS for delayed death inhibitors of the malarial parasite plastid, 48 hour incubation; P. falciparum luciferase growth in erythrocytes, 48 h; Potency, µM (highest dose often 28.7 µM), most hits filed as inhibitors; 5.9% of 310,000 active
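Luciferase-expressing P. falciparum in infected erythrocytes (2% hematocrit, 0.1% parasitemia final) in RPMI 1640/0.5% Albumax were exposed to compound for 48 hours at 37 C, 5% CO2; growth read as luminescence.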
FBPA Giardia inh – qHTS Assay for Inhibitors of Fructose-1,6-bisphosphate Aldolase from Giardia Lamblia; A8B2U2; purified Giardia FBPA; Potency, µM (titrated, usually from 59.6 µM), actives largely listed as inhibitors; 0.71% of 290,000 active; AID 2451, 2010; further: nearly all actives have a fitted effect of over 55% in size
Target sequence (A8B2U2 whole entry, looked up): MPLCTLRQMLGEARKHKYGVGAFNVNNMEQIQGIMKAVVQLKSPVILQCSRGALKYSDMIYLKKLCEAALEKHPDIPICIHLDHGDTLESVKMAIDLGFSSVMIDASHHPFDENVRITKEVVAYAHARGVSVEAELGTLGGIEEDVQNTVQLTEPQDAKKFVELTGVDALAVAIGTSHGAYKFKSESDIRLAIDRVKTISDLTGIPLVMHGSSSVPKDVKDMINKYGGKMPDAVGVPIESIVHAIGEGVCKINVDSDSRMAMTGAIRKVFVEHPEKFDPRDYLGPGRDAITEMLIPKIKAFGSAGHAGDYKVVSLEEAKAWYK
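40 nM FBPA preincubated 10 min at RT with compound (up to 57.5 uM final), then substrate plus GAPDH/TPI/NAD/arsenate coupling and diaphorase/resazurin added. Fluorescence read after 20 min at RT, 525/598 nm.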
A number is an active result; . = inactive; ? = inconclusive; / = no result given; + = active, no number; ! = not confirmed by another sample. Only some compounds are listed: those with a hit (about 14% of all), similar ones and a draw of the others. Unless noted, the call rests on the fitted dose curve; in most records, active means well fitted curve in the direction sought with a large enough effect; inconclusive means small, poorly fitted or top-dose-only effect, or another doubt; inactive means no such curve, though single readings can be large; an effect the other way counts as inactive or inconclusive.

SMILES	Sm TGR inh	Pf growth 96h	HCMV inh	Pf growth 48h	FBPA Giardia inh
Cc1cc(C(=O)N2CCCC(C(=O)c3ccc(Oc4ccccc4)cc3)C2)n[nH]1 (centres undefined)	.	?	.	10µM	.
CC1=C(CC(=O)c2ccc(Cl)cc2)C(=O)c2ccccc2C1=O	?	?	.	0.17µM	.
O=C(NC1CC1)C1CCN(S(=O)(=O)c2ccc(Cl)c([N+](=O)[O-])c2)CC1	?	?	-103	?	/
CC(=O)c1ccc(N2CCN(C(=O)c3cc4c(s3)-c3ccccc3OC4)CC2)cc1	.	/	.	/	/
O=C(NC1CCCC1)C(c1ccccn1)N(C(=O)c1csnn1)c1ccc(F)cc1 (centres undefined)	.	.	.	.	.
CCc1c(C)sc2nc3c(C(=O)N4CCOCC4)cc(C(=O)c4cc(F)ccc4O)cn3c(=O)c12	.	2.1µM	.	?	.
COc1ccc(Cl)cc1N1Cc2ccccc2C1	45µM	/	.	13µM	.
COc1ccc(COc2cc(-c3cccc(OC)c3)nc3ccc(NC(=O)c4ccccc4)cc23)cc1	.	12µM	.	12µM	.
CCN(CC)Cc1c(O)ccc2c([N+](=O)[O-])c(C)n(-c3ccc(OC)cc3)c12	.	?	-96	?	.
CC(C)C(=O)N1CCN(c2ccc([N+](=O)[O-])c(NC(C)c3ccccc3)c2)CC1 (centres undefined)	.	.	.	9.3µM	?
CC(C)c1ccc(NC(=O)c2cccc3c2C(=O)N(C2CCCCC2)C3)cc1	.	/	.	/	/
CCOC(=O)c1cc(S(=O)(=O)Nc2ccccc2)[nH]n1	.	/	.	/	/
Cc1ccc(NC(=O)C2(C)CCN2CCc2ccccc2)cc1 (centres undefined)	/	/	.	/	/
CCN1CCN(Cc2cc(Br)ccc2O)CC1	.	/	.	13µM	.
CCC1=Nc2cc(C(=O)N3CCCCC3)ccc2Sc2ccc(C)cc21	.	.	.	?	.
Cc1sc2nc(CN3CCC(C)CC3)nc(Cl)c2c1C	.	.	.	.	.
CCCc1cc(=O)oc2c(CN3CCN(C)CC3)c(O)ccc12	.	.	.	.	.
Cc1cccn2c(NCc3ccc4c(c3)OCO4)c(-c3ccc(O)cc3)nc12	.	.	.	4.15µM	.
COc1ccc(NC(=O)C2CCCN(C(=O)Nc3ccc(OC)cc3)C2)cc1 (centres undefined)	.	10µM	.	.	/
O=[N+]([O-])c1ccc(N2CCOCC2)cc1NC(c1ccccc1)c1ccccc1	.	2.1µM	.	?	.
COCCN(C(=O)Nc1ccccc1)C(C)c1cccnc1 (centres undefined)	.	5.2µM	.	/	.
Cc1ccc(S(=O)(=O)Nc2ccccc2F)cc1C(=O)NNC(=O)c1ccccc1O	.	.	-87	.	/
COc1ccc(-c2cc(C(=O)OCC(=O)c3ccc(C)c([N+](=O)[O-])c3)c3ccccc3n2)cc1	.	.	.	.	.
CS(=O)(=O)N1CCN(Cc2ccc(C(F)(F)F)cc2)CC1	.	9.3µM	.	/	?
Cc1cccc(N(C)C(=O)Cn2cnc3nc4c(cc3c2=O)CCCC4)c1	.	/	.	/	/
SMILES	Sm TGR inh	Pf growth 96h	HCMV inh	Pf growth 48h	FBPA Giardia inh
C#CCNc1ccncc1S(=O)(=O)NC(=O)NC(C)C	22.4µM	.	.	.	.
OCCN1CCN(Cc2cc(Br)cc(Br)c2O)CC1	.	.	.	.	.
C=C1CC2C(=O)N(Cc3cc(OC)ccc3OC)C(C(=O)OCC)C1N2C (centres undefined)	/	/	/	/	.
COC(=O)[C@]1(Cc2ccccc2)N[C@H](CN(C)S(=O)(=O)c2ccc(-c3ccccc3)cc2)[C@@H]2C(=O)N(C)C(=O)[C@@H]21	/	/	.	/	/
O=S(=O)(c1ccccc1)N1CCN(c2nnc(-c3ccccc3)c3ccccc23)CC1	.	4.1µM	.	?	.
Fc1ccc2nc(Nc3nc4c(F)cc(F)cc4s3)sc2c1	.	10µM	?	.	.
CC(=O)c1sc(C(=O)O)c(-c2ccco2)c1-c1ccco1	20µM	.	.	.	?
CC1CCN(S(=O)(=O)c2cc(C(=O)N3CCN(c4ccccc4)CC3)ccc2Br)CC1	/	/	-76	/	/
O=[N+]([O-])c1ccc(/C=N/Nc2ncc(Br)cn2)cc1	.	?	.	.	.
Nc1ccc(C(=O)N/N=C\c2cc(N=Nc3cccc4ccccc34)ccc2O)cc1	.	.	-102	2.9µM	.
CCOC(=O)[C@H]1[C@H]2COc3ccc(OC)cc3[C@@H]2N2C(=O)CN(C)C(=O)[C@@]12C	.	?	.	.	/
CCOC(=O)C1(Cc2ccccc2)CCCN(Cc2ccncc2)C1 (centres undefined)	.	.	.	9.3µM	.
O=C(NCc1cccc(Cl)c1)O[C@H]1CC[C@@]23CCCN2C(=O)CCC[C@H]3[C@H]1Cc1ccccc1	/	/	.	/	/
COc1ccc(-c2ccc(N(C)C)cc2)cc1C1C2C=CCCC2(C)C(=O)N1Cc1ccccc1 (centres undefined)	/	/	/	/	.
CCOC(=O)c1c(C)n(C)c2ccc(OCC(N)=O)cc12	.	10µM	?	.	.
CC(C)C[C@H](NC(=O)c1nc[nH]c1C(=O)NC(c1ccccc1)c1ccccc1)C(=O)OC(C)(C)C	.	?	-63	?	.
Cc1ccc(S(=O)(=O)N(C)C)cc1NC(=O)C1CCCCN1S(=O)(=O)c1ccccc1 (centres undefined)	.	?	.	?	/
CC(C)CN1CCC(=O)N(C(CSc2ccc(Br)cc2)Cc2ccccc2)CC1 (centres undefined)	/	/	/	/	.
COc1ccc(OC)c(N2Cc3ccccc3C2=N)c1	.	5.9µM	.	.	.
O=C(c1ccc(Oc2ccccc2)cc1)C1CCCN(C(=O)c2cnccn2)C1 (centres undefined)	.	.	.	.	.
CCCc1ccc(NC(=O)C2CCN(c3cnccn3)CC2)cc1	.	.	-64!	?	/
C/C(=C\C(=O)c1c(O)cc(C)oc1=O)N(C)C	.	.	.	.	.
CC1=C/C(=N\NC(=S)Nc2cccnc2)CC(C)(C)C1	.	2.9µM	-72	?	.
C#Cc1ccccc1OCCCN1CCC(C(O)(c2ccccc2)c2ccccc2)CC1	/	/	.	/	/
CCOC(=O)c1c(C)n(CCOC)c2ccc(O)cc12	.	.	.	.	.
